Source: PubChem (Broad Institute)
C diff growth – inhibitors of Clostridium difficile growth | growth activity, negative = inhibition, % at 16 µg/mL (by protocol) | Clostridium difficile clinical isolate growth, OD600, 24 h; stronger effect = lower value | 86,000 tested, 0.25% active | AID 1259249;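 active means mean growth activity at or below -80% and every replicate also at or below -80%; inconclusive means mean at or below -80% but some replicate above -80%; inactive means mean growth activity above -80%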
T cruzi growth-1 – blocks T. cruzi growth in NIH3T3 culture; inhibition, % at 8.34 µM; T. cruzi beta-gal in NIH3T3, GalScreen luminescence, 90 h; 77,000 tested, 5.9% active; AID 624255;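 active means mean inhibition above about 93%, with at least 55% of replicates each passing it, limit read from the data, passing the limit was not always enough; inconclusive means only one of those two conditions holds; inactive means neither condition holds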
Pf Dd2 growth – inhibitors of Plasmodium falciparum Dd2 growth. P. falciparum Dd2 growth, SYBR Green, 72 h; stronger effect = lower value. activity change, % at 10 µM. 94,000 tested, 2.3% active; in the data active means activity change below about -80%; inconclusive means no clear call, values can overlap the other calls
T cruzi growth-2 – inhibitors of T. cruzi proliferation. shares compounds with T cruzi growth-1. T. cruzi beta-gal in NIH3T3, GalScreen luminescence, 90 h. inhibition, % at 8.35 µM. 5,600 tested, 72% active;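 active means mean replicate inhibition above about 95% and at least 55% of replicates individually reaching it, limit read from the data; inconclusive means only one of the two criteria is met; inactive means neither criterion is met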
T cruzi growth-3 – blocks T. cruzi growth in NIH3T3 host cells. shares compounds with T cruzi growth-1. T. cruzi beta-gal in NIH3T3, GalScreen luminescence, 90 h. inhibition, % at 2.09 µM. 5,600 tested, 21% active;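 active means mean inhibition above about 95%, with at least 55% of replicates also reaching it, limit read from the data; inconclusive means meets just one of the two conditions; inactive means meets neither condition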
NIH3T3 tox – cytotoxicity in mouse NIH/3T3 fibroblasts; AID 651742; NIH/3T3 viability, CellTiter-Glo ATP luminescence, 90 h; shares compounds with T cruzi growth-1; cytotoxicity (signal decrease), % at 8.35 µM; 5,600 tested, 14% active;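 active means mean signal decrease across replicates above about 35% based on untreated-well scatter, with enough replicates individually passing, limit read from the data; inconclusive means no rule stated though some were filed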
NIH3T3 tox 2 – cytotoxicity in mouse NIH/3T3 fibroblasts | shares compounds with T cruzi growth-1 | NIH/3T3 viability, CellTiter-Glo ATP luminescence, 90 h | inhibition, % at 24.9 µM | 5,600 tested, 56% active;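 active means mean loss of cell viability signal at or above a set limit, and enough replicates individually reaching it; inconclusive means meets only the mean limit or only the replicate share; inactive means meets neither condition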
Numbers stand for hits; 0 = inactive; ? = inconclusive; - = no result shown. Most compounds without a hit are left out; they make up all but 6.7% or so of the library.

SMILES | C diff growth | T cruzi growth-1 | Pf Dd2 growth | T cruzi growth-2 | T cruzi growth-3 | NIH3T3 tox | NIH3T3 tox 2
C[C@H](CO)N1C[C@H](C)[C@H](CN(C)S(=O)(=O)c2ccccc2)Oc2ccc(NC(=O)Nc3cccc4ccccc34)cc2C1=O | 0 | 0 | 0 | - | - | - | -
COc1ccc(NC(=O)N(C)C[C@H]2Oc3ccc(NC(=O)CCN4CCOCC4)cc3CC(=O)N([C@H](C)CO)C[C@@H]2C)cc1 | 0 | - | 0 | - | - | - | -
CC(C)C#Cc1cnc2c(c1)C(=O)N([C@@H](C)CO)C[C@@H](C)[C@H](CN(C)Cc1ccccn1)O2 | 0 | - | 0 | - | - | - | -
COc1ccc(CN(C)C[C@H]2OCCCC[C@@H](C)Oc3ccc(NS(=O)(=O)c4ccc(F)cc4)cc3C(=O)N([C@H](C)CO)C[C@@H]2C)cc1 | 0 | 0 | 0 | - | - | - | -
CO[C@@H](CN(C)C(=O)Nc1ccc(F)cc1)[C@@H](C)CN(Cc1ccccc1Cl)[C@@H](C)CO | - | 0 | 0 | - | - | - | -
C[C@H](CO)N1C[C@H](C)[C@H](CN(C)Cc2ccc(C(=O)Nc3ccccc3N)cc2)Oc2c(NC(=O)C3CCCCC3)cccc2C1=O | 0 | 0 | ? | - | - | - | -
CC(C)CC#Cc1ccc([C@@H]2[C@@H](CO)N3CCCCN(C(=O)NC4CCCC4)C[C@H]23)cc1 | 0 | 0 | 0 | - | - | - | -
COc1ccc(NC(=O)N(C)C[C@H]2Oc3ccc(NC(=O)CCCCCC(=O)Nc4ccccc4N)cc3C(=O)N([C@@H](C)CO)C[C@@H]2C)cc1 | 0 | - | 0 | - | - | - | -
C[C@H](CO)N1C[C@H](C)[C@@H](CN(C)C(=O)C2CCC2)Oc2cc(C#CCN(C)C)ccc2S1(=O)=O | 0 | 105.6 | 0 | 98.9 | 0 | 0 | 0
C[C@@H]1CCCCO[C@@H](CN(C)S(=O)(=O)c2cccs2)[C@@H](C)CN([C@@H](C)CO)C(=O)c2cc(NS(=O)(=O)c3ccc(Cl)cc3)ccc2O1 | - | 0 | 0 | - | - | - | -
C[C@H]1CCCCO[C@@H](CN(C)C(=O)NC2CCCCC2)[C@@H](C)CN([C@@H](C)CO)C(=O)c2cc(NS(=O)(=O)c3ccccc3)ccc2O1 | 0 | 102.5 | 0 | 0 | 0 | 0 | 0
Cc1ccccc1-c1ccc([C@H]2[C@@H](CO)N3CCCCN(C(=O)NC4CCCC4)C[C@H]23)cc1 | 0 | 115 | 0 | 108 | 99 | 0 | 106
C[C@H](CO)N1C[C@H](C)[C@H](CN(C)S(=O)(=O)c2ccc(Cl)cc2)OCCCC[C@H](C)Oc2ccc(NC(=O)Cc3ccccc3)cc2C1=O | 0 | 105 | 0 | 100 | 109 | 0 | 0
O=C(NCC[C@H]1CC[C@@H](NC(=O)C2CCCC2)[C@H](CO)O1)Nc1ccc(Cl)cc1 | 0 | - | 0 | - | - | - | -
O=C(NC1CCCCC1)[C@@H]1[C@@H](CO)[C@@H]2Cn3c(ccc(-c4ccccc4)c3=O)[C@H]1N2 | 0 | - | 0 | - | - | - | -
C[C@H](CO)N1C[C@H](C)[C@H](CN(C)Cc2ccc3c(c2)OCO3)OCCCC[C@H](C)Oc2ccc(NS(=O)(=O)c3ccc(F)cc3)cc2C1=O | - | 112 | 0 | 110 | 0 | 0 | 59
O=C(N[C@@H]1C=C[C@H](CC(=O)N2CCN(c3ccccc3)CC2)O[C@@H]1CO)c1ccncc1 | - | 0 | 0 | - | - | - | -
O=C(C[C@@H]1C[C@H]2c3cc(NC(=O)C4CCOCC4)ccc3O[C@H]2[C@H](CO)O1)NCc1ccc(Oc2ccccc2)cc1 | - | 142.0 | 0 | 0 | 0 | 0 | 0
C[C@@H]1CN([C@H](C)CO)C(=O)c2cccc(NC(=O)c3cnccn3)c2O[C@@H]1CN(C)Cc1ccc(C(=O)O)cc1 | 0 | 0 | 0 | - | - | - | -
Cc1ccc(S(=O)(=O)Nc2ccc3c(c2)C(=O)N([C@@H](C)CO)C[C@H](C)[C@H](CN(C)C(=O)Nc2ccc(C(F)(F)F)cc2)OCCCC[C@H](C)O3)cc1 | 0 | - | 0 | - | - | - | -
OC[C@@H]1[C@@H](c2ccc(/C=C/c3ccccc3)cc2)[C@@H]2CN(Cc3cccnc3)CCCCN12 | 0 | ? | 0 | 104 | 0 | 46 | 103
CC1C=NC(S(=O)(=O)N2CC[C@@H]3[C@H]2c2cc(-c4ccccc4)ccc2N(C)[C@H]3CO)=N1 (some centres undefined) | 0 | ? | 0 | 101 | 0 | 0 | 0
C[C@H](CO)N1C[C@H](C)[C@@H](CN(C)C)Oc2ccc(NC(=O)Nc3cccc4ccccc34)cc2CC1=O | 0 | - | 0 | - | - | - | -
C[C@H](CO)N1C[C@H](C)[C@H](CN(C)C)OCCCC[C@H](C)Oc2ccc(NS(=O)(=O)c3ccc(F)cc3)cc2C1=O | 0 | 0 | 0 | - | - | - | -
COc1ccc2c3c(n(C)c2c1)[C@@H](CO)N(C(=O)NC(C)C)CC31CN(Cc2nccs2)C1 | 0 | - | 0 | - | - | - | -
SMILES | C diff growth | T cruzi growth-1 | Pf Dd2 growth | T cruzi growth-2 | T cruzi growth-3 | NIH3T3 tox | NIH3T3 tox 2
C[C@H](CO)N1C[C@H](C)[C@@H](CN(C)Cc2ccc(Cl)c(Cl)c2)OCCCC[C@H](C)Oc2ccc(NC(=O)Cc3ccccc3)cc2C1=O | 0 | 0 | 0 | - | - | - | -
COc1cccc(NC(=O)N[C@@H]2C=C[C@@H](CC(=O)N3CCCCC3)O[C@H]2CO)c1 | 0 | 0 | 0 | - | - | - | -
CCS(=O)(=O)NCC[C@H]1CC[C@H](NC(=O)C2CCCCC2)[C@@H](CO)O1 | 0 | 0 | 0 | - | - | - | -
O=C(C[C@H]1CC[C@H]2[C@@H](COC[C@@H](O)CN2Cc2cc(F)ccc2F)O1)N[C@@H]1CCN(Cc2ccccc2)C1 | 0 | 99 | 0 | 0 | 0 | 0 | 0
O=C(C1CCCC1)N1CCCCN2[C@H](CO)[C@@H](c3ccc(C#CC4CC4)cc3)[C@H]2C1 | 0 | 109.1 | 0 | 107.5 | 0 | 0 | 48.9
C[C@H]1CN([C@@H](C)CO)C(=O)c2cccc(NC(=O)c3nc4ccccc4s3)c2O[C@@H]1CN(C)C(=O)Nc1cccc2ccccc12 | - | 0 | 0 | - | - | - | -
COc1ccc(NC(=O)N(C)C[C@@H]2OCCCC[C@H](C)Oc3ccc(NC(=O)Nc4ccc5c(c4)OCO5)cc3C(=O)N([C@@H](C)CO)C[C@@H]2C)cc1 | 0 | 0 | 0 | - | - | - | -
CO[C@@H]1CN(C)C(=O)c2ccc(NC(=O)c3cccc(Oc4ccccc4)c3)cc2OC[C@@H](C)NC[C@H]1C | 0 | 0 | 0 | - | - | - | -
O=C([C@H]1[C@H](CO)[C@H]2Cn3c(cccc3=O)[C@@H]1N2CC1CCCC1)N1CCOCC1 | 0 | - | 0 | - | - | - | -
CC(C)NC(=O)Nc1ccc2c(c1)CC(=O)N([C@H](C)CO)C[C@H](C)[C@H](CN(C)S(=O)(=O)c1ccc(Cl)cc1)O2 | 0 | 102 | 0 | 0 | 0 | 0 | 0
O=C(Nc1ccc(C(F)(F)F)cc1)Nc1ccc2c(c1)[C@@H]1C[C@H](CC(=O)N3CCc4ccccc4C3)O[C@@H](CO)[C@@H]1O2 | 0 | 153 | 0 | 103 | 114 | 0 | 0
